High-throughput results (PubChem)
The list is not random: actives were taken first. Their share in the collection is about 2.2%.
BaF3 tox – reduces parental Ba/F3 cell viability, JAK2V617F counter-screen; 220,000 tested, 1.1% active; inhibition, % at 5.6 µM; AID 1486; CellTiter-Glo ATP luminescence;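 active = inhibition above a per-campaign cutoff, the mean inhibition of all tested compounds plus 3 SD, cut at about 27% in these data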;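 also: 0% = DMSO wells and 100% = JAK Inhibitor I control wells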
KLF5 inh – inhibitors of KLF5 expression; DLD-1 KLF5 promoter-luciferase reporter, luminescence; inhibition, % at 5 µM; 290,000 tested, 0.23% active;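 active = inhibition above a per-plate limit of that plate's mean compound inhibition plus 3 SD, cut at about 60% in these data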;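 also: 0% = DMSO wells and 100% = LY294002 at 200 µM; higher means less KLF5 promoter-driven luciferase light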
Ba/F3 V617F tox – reduce viability of Ba/F3 cells dependent on JAK2V617F. 220,000 tested, 1.1% active. AID 1446. Ba/F3 EpoR-JAK2V617F viability, ATP luminescence. inhibition, % at 5.6 µM;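 active = inhibition above the campaign mean plus 3 SD over all tested compounds, cut at about 24% in these data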;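 also: cytokine-independent growth of Ba/F3 cells driven by EpoR plus mutant JAK2; 0% = DMSO-treated cells and 100% = JAK inhibitor I control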
aSyn 5UTR inh – 5' untranslated region of α-synuclein, MLPCN primary screen; AID 1813; inhibition, % (tested at 7.5 µM); alpha-synuclein 5'UTR reporter, inhibitor activity; 300,000 tested, 0.82% active; in the data active = inhibition above about 60%;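 also: H4 neuroglioblastoma cells stably carrying SNCA 5'UTR luciferase fusion; 0% = DMSO wells and 100% = positive control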
APP 5UTR inh – APP translation inhibition; SH-SY5Y APP 5'UTR-luciferase reporter, luminescence; inhibition, % at 2 µM; 190,000 tested, 0.82% active; AID 1285;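 active = inhibition above a set limit, derived from the sample mean plus 3 SD, cut at about 45% in these data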
IEC-6 tox-1 – kills IEC-6 intestinal cells in KLF5 counter-screen. IEC-6 cytotoxicity, luminescence viability. inhibition, % at 5 µM. 290,000 tested, 0.78% active. AID 1825; in the data active = inhibition above about 22%;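 also: 0% = plate median of test compound wells and 100% = cytotoxic reference compound wells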
KLF5 inh confirm – KLF5 inhibition, confirmation assay; inhibition, % at 4 µM; 610 tested, 79% active; DLD-1 KLF5 promoter firefly luciferase reporter, luminescence; shares compounds with KLF5 inh;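 active = inhibition above a set limit taken from the earlier primary screen, cut at about 63% in these data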;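 also: 0% = DMSO wells and 100% = LY294002 at 200 µM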
IEC-6 tox-2 – kills rat IEC-6 cells in KLF5 counter-screen; shares compounds with KLF5 inh; IEC-6 rat intestinal cells, viability luminescence; inhibition, % at 4 µM; 610 tested, 56% active; in the data active = inhibition above about 23%;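 also: cells exposed to compounds for 48 hours before viability read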
Numbers without * were called inactive; . = no result given.

SMILES	BaF3 tox	KLF5 inh	Ba/F3 V617F tox	aSyn 5UTR inh	APP 5UTR inh	IEC-6 tox-1	KLF5 inh confirm	IEC-6 tox-2
COCCNC(=O)CN(Cc1ccc(F)cc1)C(=O)CCC(=O)Nc1nccs1	.	-18	.	-2	.	2	.	.
Clc1ccccc1/C=C/c1nc(-c2ccccn2)no1	2	72*	-2	104*	.	-6	73*	5
CCN(CC)c1ccc(/C=N/NC(=O)c2cccc(S(=O)(=O)Nc3ccccc3OC)c2)c(O)c1	4	74*	10	95*	70*	31*	79*	33*
COc1cc(C(=S)N2CCOCC2)cc(OC)c1OC(=O)c1ccc(F)cc1	.	-27	.	5	.	-3	.	.
Cc1ccccc1Nc1nc(N)c2ccccc2n1	16	-7	17	-9	-144	20	.	.
CCCC(=O)NC(c1ccccc1OC)c1ccc2cccnc2c1O (stereo unspecified)	101*	91*	102*	124*	75*	101*	97*	47*
Cc1ccc(C(=O)Nc2ccc3c(c2)OCCO3)c(Cl)c1	.	78*	.	80*	.	3	38	6
Cc1ccc2nc(NC(=O)c3ccccn3)sc2c1	7	65*	5	111*	22	20	87*	98*
O=C(O)c1ccc(N=Nc2c(O)ccc3ncccc23)cc1	.	87*	.	-13	.	8	15	14
Cc1ccsc1/C=N/Nc1ccc(C(=O)O)cc1	.	63*	.	64*	.	9	44	-5
CCOc1ccc(NC(=O)Nc2cccc(C(=O)O)c2)cc1	9	94*	6	108*	70*	-1	101*	16
O=C(Nc1ccccc1)Nc1cc(Cl)cc(Cl)c1	3	-24	-4	-21	4	6	.	.
Cc1ccc(OCCSc2ncnc3nc[nH]c23)cc1	7	-107	1	-67	-100	0	.	.
CCOCCCNC(=O)CSc1nc2nc(C)c(Cc3ccccc3)c(C)n2n1	6	-3	-1	1	2	-4	.	.
CCCc1ccc(NS(=O)(=O)c2c(C)oc(C)c2C(=O)OC)cc1	-3	5	-2	-4	.	-1	.	.
C[C@@H]1C=CC(=O)O[C@@H]1c1ccc(C(F)(F)F)cc1	.	62*	.	-60	.	6	38	14
O=C(NCc1ccccn1)Nc1ccccc1C(F)(F)F	.	-22	.	-8	.	4	.	.
O=C(NNC(=O)c1ccc[nH]1)c1cc(Cl)cc(Cl)c1	.	-18	.	0	.	-7	.	.
Cc1ccc(-c2nc3ccc(Cl)cc3n2OC(C)C(=O)O)cc1 (stereo unspecified)	13	66*	9	-127	-116	4	-17	9
COc1cc(C(=O)Nc2ccc3c(c2)Cc2ccccc2-3)cc(OC)c1OC	-1	11	-5	-8	4	6	.	.
COC(=O)c1c(N)sc(C(=O)NCCc2ccccc2)c1C	.	93*	.	105*	.	2	85*	-2
N#C/C(=C\c1c[nH]c2ccccc12)C(=O)NC1CCCC1	.	-105	.	-47	.	-1	.	.
CCCc1nc2nc(C)c(NS(=O)(=O)c3ccc(Cl)cc3)c(=O)n2[nH]1	.	-12	.	-11	.	5	.	.
CCN(CC)c1c([N+](=O)[O-])c(=O)n(CC)c2ccccc12	1	-2	0	12	.	-1	.	.
O=C(Cn1ncc2c(=O)oc3ccccc3c21)NCc1cccnc1	11	-22	5	7	-1	9	.	.
SMILES	BaF3 tox	KLF5 inh	Ba/F3 V617F tox	aSyn 5UTR inh	APP 5UTR inh	IEC-6 tox-1	KLF5 inh confirm	IEC-6 tox-2
N/C(=N\OCc1ccc([N+](=O)[O-])cc1)c1ccccn1	9	88*	1	112*	-34	0	97*	-3
COc1ccccc1NC1=C(N2CCCCC2)C(=O)c2ccccc2C1=O	100*	80*	101*	51	-11	11	90*	20
Cc1ccc2nc(NC(=O)c3ccc(OCC4CCCO4)cc3)sc2c1 (stereo unspecified)	1	68*	-6	-42	-37	-8	-25	10
O=C(Nc1ncc([N+](=O)[O-])s1)c1ccc2c(c1)OCO2	.	76*	.	103*	.	12	55	36*
CN1/C(=C\C(=O)c2cccc(S(=O)(=O)N3CCCCC3)c2)C(C)(C)c2ccccc21	-2	0	-2	-6	-3	5	.	.
COc1cccc(/C=N/Nc2ccc([N+](=O)[O-])cn2)c1O	.	85*	.	102*	.	10	72*	7
CCOc1ccc(Nc2nc(N)c3ccccc3n2)cc1	.	81*	.	102*	.	20	56	10
O=C(NC(=S)Nc1ccccc1F)c1ccc(Br)o1	4	-64	3	-66	-42	4	.	.
O=C(NC(=O)c1ccccc1)Nc1ccccn1	.	84*	.	64*	.	13	66*	33*
COc1cc(C(=O)OC2CCOC2=O)cc(Cl)c1OC (stereo unspecified)	.	1	.	-7	.	4	.	.
O=[N+]([O-])c1cc(S(=O)(=O)C(F)(F)F)ccc1NCC1CCCO1 (stereo unspecified)	.	-43	.	-8	.	3	.	.
Cc1ccc(CN2C(=O)C(C)Nc3ncnc(N4CCOCC4)c32)cc1 (stereo unspecified)	.	.	.	14	.	.	.	.
CC(C)NS(=O)(=O)c1ccc(NC(=O)NC2CCCCC2)cc1	7	-22	-2	3	-9	-2	.	.
COc1cc(CNc2ccc(S(N)(=O)=O)cc2)ccc1OCC(=O)NC1CCCCC1	4	75*	2	-8	13	-8	-12	8
COc1ccc(NC(=O)c2cc(-c3ccccc3Cl)on2)cc1	.	-93	.	-125	.	-11	.	.
CC(=O)CSc1ccc(-c2nc3cc(C)c(C)cc3[nH]2)cn1	0	64*	-1	121*	-31	2	73*	14
COc1ccc(C(=O)C2CCN(C(=O)Nc3ccccc3C)CC2)cc1	.	11	.	20	.	1	.	.
Cc1ccc(-n2nnc(-c3nccs3)n2)cc1	2	63*	1	95*	-118	5	64*	14
N#CC1=C2SCN(c3ccccc3)CN2C(=O)CC1c1cccs1 (stereo unspecified)	1	0	0	-11	16	2	.	.
CSc1nnc(SCC#N)s1	-1	-13	6	3	.	0	.	.
CCCCCCCCCn1ccc(=N)cc1	96*	72*	99*	82*	.	54*	62*	55*
CN1CCN(c2ccc(-c3ccc4ccccc4n3)cc2)CC1	11	99*	14	112*	51*	8	104*	-6
COC(=O)Cc1nc(Nc2ccccc2)sc1C	3	-35	0	20	.	-7	.	.
CC(=O)c1ccc(Nc2ccc(-c3ccccc3F)nn2)cc1	8	-175	-1	-172	-146	2	.	.
